We go through four compounds from PubChem BioAssay.

Experiment [1] can be described thus: yeast TOR pathway RPL19A-GFP modulators, primary screen, cell-based, S. cerevisiae, multiplex flow cytometry (AID 1862; in the data active = percent of DMSO control GFP below about 86%;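 note: lower values mimic rapamycin by blocking the RPL19A rise seen in DMSO cells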). Conditions: S. cerevisiae RPL19A-GFP strain, flow cytometry fluorescence, 3 h; at 10 µM; stronger effect = lower value.
A short description of experiment [2]: modulators of MEP2-GFP levels in yeast, primary screen, S. cerevisiae, multiplex flow cytometry (AID 1867;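 active = GFP response, as percent of the DMSO control, above the screen-wide mean plus 3 SD, about 139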;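 note: median GFP channel fluorescence of barcode-gated MEP2-GFP cells measured by flow cytometry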). Conditions: S. cerevisiae MEP2-GFP strain, 3 h, at 10 µM, stronger effect = higher value.
Experiment [3] is described as follows: modulators of CIT2-GFP expression in yeast, primary screen, S. cerevisiae, GFP fusion, multiplex flow cytometry (AID 1870;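 active = percent response above a set limit, the screen-wide mean plus 3 SD, cut at about 130% in these data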;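 note: barcoded CIT2-GFP strain pooled with four other GFP strains with rapamycin as positive control; median GFP fluorescence per well over plate mean of DMSO wells so 100% = DMSO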). Conditions: 3 h, at 10 µM, stronger effect = higher value.
A short description of experiment [4]: modulators of LAP4-GFP expression in yeast, primary screen, S. cerevisiae, multiplex flow cytometry (AID 1873;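 active = GFP signal, as percent of the solvent control, above the screen mean plus 3 SD, about 149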). As to conditions: 3 h, at 10 µM, stronger effect = higher value.
Experiment [5] can be described thus: modulators of AGP1-GFP expression in yeast TOR pathway, primary screen, cell-based, multiplex flow cytometry, S. cerevisiae (AID 1887;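 active = GFP signal above the screen-wide mean plus 3 SD, that is over about 124.5% of the solvent control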;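 note: AGP1-GFP fusion strain of S. cerevisiae within a five-strain barcoded multiplex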). Conditions: 3 h, at 10 µM, stronger effect = higher value.
Experiment [6] is described as follows: inhibitors of CD8+ T cell-vesicle binding, pilot screen, LFA-1/ICAM-1 modulator project, MLPCN validation set, flow cytometry (AID 2523;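 active = response below a set limit, under 55% cells CD8-positive and vesicle-bound, and CD8 cells' 90th-percentile brightness under 279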;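 for vesicle binding response: mean PE anti-B7-1 fluorescence of CD8+ cells relative to row control; 100% = QL9-loaded vesicles with DMSO vehicle in the same plate row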). As to conditions: 2C mouse CD8+ T cells, at 7 µM, stronger effect = lower value; double positive events: measured here: CD8+/vesicle+ event percentage.
For experiment [7], the target named is Integrin beta-1 (Homo sapiens) + Integrin alpha-4 (Homo sapiens) (UniProt P13612+P05556). In words: inhibition of HUTS-21 binding to VLA-4, pilot screen, VLA-4 allosteric modulator project, U937 cells, HUTS-21 mAb, flow cytometry, validation set (AID 2674;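 active = inhibition above 50%, about 3 SD of the validation set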;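 note: antibody binding induced by the VLA-4 ligand LDV present at three times its Kd; 0% = LDV ligand with antibody and no compound and 100% = antibody without LDV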). Conditions: HUTS-21 LIBS mAb binding, at 6.7 µM, stronger effect = higher value.
Chain of Integrin beta-1 (Homo sapiens) + Integrin alpha-4 (Homo sapiens) (P05556 whole entry, looked up): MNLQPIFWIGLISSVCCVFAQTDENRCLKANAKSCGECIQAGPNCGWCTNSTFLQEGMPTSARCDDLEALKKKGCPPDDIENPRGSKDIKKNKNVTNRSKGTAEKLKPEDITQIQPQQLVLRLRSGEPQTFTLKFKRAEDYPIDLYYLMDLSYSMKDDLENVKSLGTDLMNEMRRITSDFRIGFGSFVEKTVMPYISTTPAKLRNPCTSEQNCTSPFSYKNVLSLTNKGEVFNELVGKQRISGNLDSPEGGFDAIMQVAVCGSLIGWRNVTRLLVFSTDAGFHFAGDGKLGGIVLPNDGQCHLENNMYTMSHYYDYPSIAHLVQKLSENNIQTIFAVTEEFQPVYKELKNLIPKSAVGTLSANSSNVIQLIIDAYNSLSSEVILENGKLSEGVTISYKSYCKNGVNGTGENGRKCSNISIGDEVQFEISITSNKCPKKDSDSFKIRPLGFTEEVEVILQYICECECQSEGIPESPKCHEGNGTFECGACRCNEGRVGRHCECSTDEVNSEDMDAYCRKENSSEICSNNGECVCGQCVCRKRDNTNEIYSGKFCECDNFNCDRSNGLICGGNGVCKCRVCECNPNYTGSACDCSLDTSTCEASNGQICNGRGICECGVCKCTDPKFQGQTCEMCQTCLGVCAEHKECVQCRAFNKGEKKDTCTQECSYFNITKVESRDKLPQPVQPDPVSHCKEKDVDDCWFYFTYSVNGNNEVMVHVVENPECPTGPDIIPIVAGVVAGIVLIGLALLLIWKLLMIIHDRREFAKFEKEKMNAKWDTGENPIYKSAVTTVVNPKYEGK
Chain of Integrin beta-1 (Homo sapiens) + Integrin alpha-4 (Homo sapiens) (P13612 whole entry, looked up): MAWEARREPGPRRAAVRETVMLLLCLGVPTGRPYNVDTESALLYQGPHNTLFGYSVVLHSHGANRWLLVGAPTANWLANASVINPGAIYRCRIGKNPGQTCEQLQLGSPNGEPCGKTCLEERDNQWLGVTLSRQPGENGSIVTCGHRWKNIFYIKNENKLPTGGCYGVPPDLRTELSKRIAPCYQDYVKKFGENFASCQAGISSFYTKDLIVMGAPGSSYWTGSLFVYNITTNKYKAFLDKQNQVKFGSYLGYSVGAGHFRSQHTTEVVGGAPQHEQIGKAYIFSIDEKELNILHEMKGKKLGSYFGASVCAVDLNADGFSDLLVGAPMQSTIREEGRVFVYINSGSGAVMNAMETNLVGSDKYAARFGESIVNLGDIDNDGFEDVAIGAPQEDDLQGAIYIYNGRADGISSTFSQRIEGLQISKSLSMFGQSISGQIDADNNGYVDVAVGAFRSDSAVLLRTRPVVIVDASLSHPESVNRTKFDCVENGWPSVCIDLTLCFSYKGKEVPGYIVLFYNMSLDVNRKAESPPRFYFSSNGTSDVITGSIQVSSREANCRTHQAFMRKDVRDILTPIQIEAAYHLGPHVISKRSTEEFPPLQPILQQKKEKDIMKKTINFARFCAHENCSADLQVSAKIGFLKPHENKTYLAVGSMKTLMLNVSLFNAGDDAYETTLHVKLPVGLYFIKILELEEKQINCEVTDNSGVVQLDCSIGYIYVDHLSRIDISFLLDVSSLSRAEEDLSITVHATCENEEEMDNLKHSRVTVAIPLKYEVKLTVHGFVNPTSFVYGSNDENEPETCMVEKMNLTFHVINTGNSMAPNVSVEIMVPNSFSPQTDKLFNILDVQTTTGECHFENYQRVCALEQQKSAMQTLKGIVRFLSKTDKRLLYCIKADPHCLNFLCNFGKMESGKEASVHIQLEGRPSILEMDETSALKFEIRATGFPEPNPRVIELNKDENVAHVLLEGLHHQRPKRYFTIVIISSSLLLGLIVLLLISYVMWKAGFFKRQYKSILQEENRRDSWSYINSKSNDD
A short description of experiment [8]: superoxide lowering in aged yeast cells, pilot screen, validation compound set (AID 2706;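 active = superoxide response below 65% of plate, a cut near 3 SD across the whole screen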;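 note: yeast exposed to compound for one week at 30 degrees C before staining; 100% = mean of all compound wells on the same plate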). As to conditions: S. cerevisiae aging, superoxide DHE fluorescence; at 10 µM; stronger effect = lower value.
Experiment [9] deals with Beta-adrenergic receptor kinase 1 (Homo sapiens) (UniProt P25098). In words: GRK2 binders displacing RNA aptamer, biochemical, validation, human GRK2, bead flow cytometry (AID 488806;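 active = aptamer binding inhibition above 30%, about 3 SD of noise from non-fluorescent compounds; inactive = inhibition at or below 30%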). Conditions: bead-bound GRK2, FAM-aptamer displacement, at 10 µM, stronger effect = higher value.
The target of experiment [10] is Beta-2 adrenergic receptor (Homo sapiens) (UniProt P07550). Briefly: beta2AR agonists driving receptor internalization, pilot screen, cell-based, FAP fluorogen, flow cytometry, validation set (AID 504459;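 active = percent response above 42, roughly 3 SD of non-fluorescent test compounds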;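 note: agonist-driven loss of surface beta2AR via internalization measured by FAP dye flow cytometry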). Conditions: Am2.2-beta2AR cells, FAP surface receptor flow cytometry; at 10 µM; stronger effect = higher value.
Chain of Beta-2 adrenergic receptor (Homo sapiens) (P07550 whole entry, looked up): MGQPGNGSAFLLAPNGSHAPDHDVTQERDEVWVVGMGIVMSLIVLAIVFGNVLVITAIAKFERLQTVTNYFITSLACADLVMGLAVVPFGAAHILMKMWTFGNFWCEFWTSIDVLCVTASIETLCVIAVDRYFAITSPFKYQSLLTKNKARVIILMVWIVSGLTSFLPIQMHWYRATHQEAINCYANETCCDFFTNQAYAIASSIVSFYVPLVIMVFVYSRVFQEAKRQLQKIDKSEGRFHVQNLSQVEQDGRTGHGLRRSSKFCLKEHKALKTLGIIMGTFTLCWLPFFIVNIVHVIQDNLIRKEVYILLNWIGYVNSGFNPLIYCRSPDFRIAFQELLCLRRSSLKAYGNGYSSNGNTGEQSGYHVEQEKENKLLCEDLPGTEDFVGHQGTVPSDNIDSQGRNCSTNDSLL
Experiment [11] addresses AP-2 complex subunit beta (Homo sapiens) (UniProt P63010). Briefly: inhibitors of arrestin peptide binding to AP2, pilot screen, biochemical, validation set, GST-AP2 beads, flow cytometry (AID 504541;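 active = inhibition above 54%, about 3 SD of non-fluorescent compounds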;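 note: AP2 carries R879A mutation and is captured from E. coli lysate; bead-bound FITC arrestin peptide fluorescence measuring arrestin peptide binding to AP2; 0% = DMSO wells and 100% = excess unlabeled arrestin peptide control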). As to conditions: FITC arrestin peptide, at 10 µM, stronger effect = higher value.
Experiment [12] is described as follows: yeast V-ATPase proton transport modulators, S. cerevisiae, pHLuorin, HTS validation (AID 504600; in the data active = response above about 15%;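 note: plate controls were DMSO for no effect and reference compound for full effect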). As to conditions: S. cerevisiae pHLuorin cytosolic pH, at 10 µM, stronger effect = higher value.
Experiment [13] has as its system anti-desmoglein-3 scFv antibody binding to human DSG3. Briefly: inhibitors of anti-DSG3 scFv binding to DSG3, pilot screen, biochemical, validation compound set, bead-based, flow cytometry (AID 588368;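 active = binding below the plate cutoff, the plate median minus 3 SD, with a reading above zero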;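 note: signal is the median channel fluorescence of bead-bound GFP antibody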). As to conditions: Protein G beads, DSG3-Fc, scFv-GFP binding, at 10 µM, stronger effect = lower value.
The subject of experiment [14] is Botulinum neurotoxin type F light chain protease (Clostridium botulinum). Briefly: Botulinum neurotoxin type F light chain protease inhibition, multiplex microsphere flow cytometry, validation set (AID 588459). As to conditions: multiplex microsphere protease substrate cleavage assay, at 10 µM, stronger effect = higher value.
Experiment [15] addresses Botulinum neurotoxin type A (Clostridium botulinum) (UniProt P0DPI0). Briefly: BoNT/A light chain protease inhibitors, biochemical, multiplex microsphere flow cytometry, validation set (AID 588460). As to conditions: at 10 µM, stronger effect = higher value.
For experiment [16], the target named is Lethal factor (Bacillus anthracis) (UniProt P15917). Briefly: Lethal factor protease inhibitors, Bacillus anthracis, multiplex microsphere cleavage assay, validation set (AID 588461). Conditions: flow cytometry, at 10 µM, stronger effect = higher value.
Experiment [17] can be described thus: inhibitors of fungal efflux pumps CDR1, CDR2, MDR1, pilot screen, validation compound set, multiplex, phenotypic (AID 588506;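 active = efflux inhibition above 0.42, the validation set average plus 4 SD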;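 note: Nile Red retained in cells so higher fluorescence means more efflux inhibition; 0 = negative control wells and 1 = enniatin B 25 µM full block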). As to conditions: S. cerevisiae pump-expressing triplex, Nile Red efflux flow cytometry; at 10 µM; stronger effect = higher value.
The target in experiment [18] is ATP-binding cassette sub-family B member 6 (Homo sapiens) (UniProt Q9NP58). Briefly: ABCB6 transporter inhibitors, pilot screen, K562-ABCB6 cells, flow cytometry, validation set (AID 588550;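 active = inhibition above the screen-wide mean plus 3 SD, about 51%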;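 note: 0% = DMSO wells and 100% = benzethonium chloride 70 µM positive control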). Conditions: K562-ABCB6 porphyrin accumulation, 1 h, at 10 µM, stronger effect = higher value.
Experiment [19] in a line: promoters of myeloid differentiation in arrested cells, primary screen, cell-based, GFP/MAC1 double positive, flow cytometry, validation set (AID 588685;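 active = differentiation response of at least 50%, scaled between solvent and reference control, from cells with both markers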;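 note: compound exposure lasts four days before antibody staining and flow analysis; 0% = DMSO wells and 100% = 5 µM fulvestrant positive control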). Conditions: ER-HoxA9 marrow cells, stronger effect = higher value.

Results filed as inconclusive are left out. The source made the active and inactive calls. Unless noted, the rule behind the calls is not given here.

Chain of AP-2 complex subunit beta (Homo sapiens) (P63010 whole entry, looked up, one chain of several): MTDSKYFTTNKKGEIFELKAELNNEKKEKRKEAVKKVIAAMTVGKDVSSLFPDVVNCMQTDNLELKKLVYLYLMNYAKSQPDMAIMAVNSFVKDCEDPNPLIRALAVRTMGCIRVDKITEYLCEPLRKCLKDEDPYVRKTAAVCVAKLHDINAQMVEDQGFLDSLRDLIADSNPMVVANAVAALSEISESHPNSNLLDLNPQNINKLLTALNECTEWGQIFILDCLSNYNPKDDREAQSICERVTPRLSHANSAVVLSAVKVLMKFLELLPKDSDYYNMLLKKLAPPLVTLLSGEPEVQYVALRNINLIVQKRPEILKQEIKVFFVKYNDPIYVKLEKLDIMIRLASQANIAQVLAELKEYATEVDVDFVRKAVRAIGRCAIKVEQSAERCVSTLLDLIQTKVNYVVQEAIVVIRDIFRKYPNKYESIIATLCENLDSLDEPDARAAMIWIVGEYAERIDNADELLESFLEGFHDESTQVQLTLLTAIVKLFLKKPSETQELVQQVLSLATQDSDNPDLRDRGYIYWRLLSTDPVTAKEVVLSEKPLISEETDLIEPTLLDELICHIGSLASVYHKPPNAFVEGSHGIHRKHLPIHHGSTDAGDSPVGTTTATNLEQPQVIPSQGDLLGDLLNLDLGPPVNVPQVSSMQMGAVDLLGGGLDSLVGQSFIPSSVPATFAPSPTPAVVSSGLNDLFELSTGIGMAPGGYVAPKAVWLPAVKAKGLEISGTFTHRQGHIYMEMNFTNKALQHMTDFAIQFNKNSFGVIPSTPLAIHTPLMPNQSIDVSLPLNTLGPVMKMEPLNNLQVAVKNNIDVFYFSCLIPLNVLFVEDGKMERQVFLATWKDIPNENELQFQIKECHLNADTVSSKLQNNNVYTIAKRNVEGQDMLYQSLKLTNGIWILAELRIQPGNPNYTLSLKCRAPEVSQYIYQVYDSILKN
Chain of Botulinum neurotoxin type A (Clostridium botulinum) (P0DPI0 whole entry, looked up): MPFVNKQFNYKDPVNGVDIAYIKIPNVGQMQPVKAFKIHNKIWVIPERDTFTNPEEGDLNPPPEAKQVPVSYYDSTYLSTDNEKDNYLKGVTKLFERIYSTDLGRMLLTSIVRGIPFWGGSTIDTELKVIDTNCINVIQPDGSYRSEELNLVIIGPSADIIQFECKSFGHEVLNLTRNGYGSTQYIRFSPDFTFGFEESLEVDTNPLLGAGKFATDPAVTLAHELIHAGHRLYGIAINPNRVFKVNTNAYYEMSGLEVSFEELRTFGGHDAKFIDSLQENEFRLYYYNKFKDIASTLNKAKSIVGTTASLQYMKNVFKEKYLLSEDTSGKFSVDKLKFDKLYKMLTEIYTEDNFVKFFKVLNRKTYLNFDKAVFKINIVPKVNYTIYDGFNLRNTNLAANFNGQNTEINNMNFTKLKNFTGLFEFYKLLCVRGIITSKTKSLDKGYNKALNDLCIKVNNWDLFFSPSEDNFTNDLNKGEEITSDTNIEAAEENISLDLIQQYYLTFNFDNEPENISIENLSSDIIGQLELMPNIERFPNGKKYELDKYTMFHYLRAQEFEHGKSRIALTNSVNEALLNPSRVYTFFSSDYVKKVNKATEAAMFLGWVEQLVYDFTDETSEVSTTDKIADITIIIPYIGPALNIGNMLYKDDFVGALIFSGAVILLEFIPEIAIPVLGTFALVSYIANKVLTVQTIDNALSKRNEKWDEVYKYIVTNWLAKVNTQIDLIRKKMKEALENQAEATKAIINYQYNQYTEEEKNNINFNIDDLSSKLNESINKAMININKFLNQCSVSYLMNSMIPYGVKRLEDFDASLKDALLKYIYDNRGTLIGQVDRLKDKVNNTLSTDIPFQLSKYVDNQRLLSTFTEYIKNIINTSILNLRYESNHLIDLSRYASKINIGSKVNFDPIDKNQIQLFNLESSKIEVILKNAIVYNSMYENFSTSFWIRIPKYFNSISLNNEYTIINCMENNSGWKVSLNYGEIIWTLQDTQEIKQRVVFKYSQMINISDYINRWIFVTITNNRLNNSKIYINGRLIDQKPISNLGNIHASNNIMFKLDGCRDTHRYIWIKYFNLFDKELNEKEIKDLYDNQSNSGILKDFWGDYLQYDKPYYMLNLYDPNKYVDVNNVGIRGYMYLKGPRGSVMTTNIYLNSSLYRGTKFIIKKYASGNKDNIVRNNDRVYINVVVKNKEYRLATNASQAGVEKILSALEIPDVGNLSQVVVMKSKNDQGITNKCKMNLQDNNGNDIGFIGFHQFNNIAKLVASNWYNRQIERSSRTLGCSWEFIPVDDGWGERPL

On to `CN1CCN(C(=O)OC2c3nccnc3C(=O)N2c2ccc(Cl)cn2)CC1` (stereo not given), for which the percent of DMSO control GFP in experiment [1] is 99.9% (inactive). Further, the GFP response vs DMSO in [2] is 112% (inactive); in experiment [4], 117% (inactive). Moreover, in experiment [3], the percent response of DMSO control was 92.9% (inactive). Moreover, the GFP response, % of DMSO in experiment [5] was 106% (inactive). The same compound returned a double positive events in experiment [6] of 58.9%. For the same compound, the vesicle binding response in [6] was 6590% (inactive). Further, the inhibition in experiment [7] is 9.13% (inactive); in experiment [11] it was 0.51% (inactive); in experiment [14] it was 4.3% (inactive); in [15], -0.8% (inactive); in experiment [16], 1.7% (inactive); in experiment [18], 5% (inactive). Further, the superoxide response (% of plate) in experiment [8] is 111% (inactive). The aptamer binding inhibition in experiment [9] was 2% (inactive). The response in [10] is -5.78% (inactive); in experiment [12], -1.22% (inactive). In addition, the binding (% of control) in experiment [13] is 100% (inactive). The efflux inhibition (fraction of control) in [17] is -0.03 (inactive). Besides, the differentiation response in [19] was -13.6% (inactive).

In the case of `CCC1(c2ccccc2)C(=O)N(COC)C(=O)N(COC)C1=O`, the percent of DMSO control GFP in [1] is 102% (inactive). Also, the GFP response vs DMSO in experiment [2] was 102% (inactive); in [4] it was 112% (inactive). Also, the percent response of DMSO control in experiment [3] is 103% (inactive). In addition, the GFP response, % of DMSO in experiment [5] was 112% (inactive). In addition, the double positive events in [6] came to 62.2%. For the same compound, the vesicle binding response in [6] was 148% (inactive). For the same compound, the inhibition in experiment [7] was 10.8% (inactive); in experiment [11] it was 10.8% (inactive); in experiment [14] it was 2% (inactive); in [15], -0.2% (inactive); in [16], 0.4% (inactive); in experiment [18], 4% (inactive). The superoxide response (% of plate) in experiment [8] is 109% (inactive). In addition, in [9], the aptamer binding inhibition is 2% (inactive). For the same compound, the response is -14.8% (inactive) in experiment [10] and -4.18% (inactive) in [12]. In addition, the binding (% of control) in experiment [13] was 102% (inactive). The efflux inhibition (fraction of control) in experiment [17] was 0.12 (inactive). The differentiation response in experiment [19] is 3.88% (inactive).

In the case of `Nc1ccncc1`, in experiment [1], the percent of DMSO control GFP was 97.9% (inactive). Further, the GFP response vs DMSO in experiment [2] was 119% (inactive); in [4] it was 77.6% (inactive). Also, the percent response of DMSO control in experiment [3] was 111% (inactive). Further, the GFP response, % of DMSO in [5] is 99.6% (inactive). The same compound yielded a double positive events in experiment [6] of 61%. Also, the vesicle binding response in experiment [6] was 218% (inactive). For the same compound, the inhibition in [7] is -0.33% (inactive); in experiment [11] it was -14.8% (inactive); in experiment [14] it was 2.4% (inactive); in [15] it was -0.4% (inactive); in experiment [16], -3% (inactive); in [18] it was 13% (inactive). In addition, the superoxide response (% of plate) in experiment [8] is 94.5% (inactive). Moreover, the aptamer binding inhibition in experiment [9] was 1% (inactive). Further, the results for the response in experiment [10] and in [12] were -11.6% (inactive) and -2.33% (inactive), respectively. In addition, the binding (% of control) in [13] was 108% (inactive). Moreover, the efflux inhibition (fraction of control) in experiment [17] was -0.02 (inactive). Further, the differentiation response in experiment [19] was 4.09% (inactive).

In the case of `C[C@]12CCC(=O)C=C1CCC1C2CC[C@@]2(C)C1CC[C@@]2(O)CC#N` (stereo not given in full), the percent of DMSO control GFP in [1] was 99.8% (inactive). Also, the GFP response vs DMSO in [2] was 105% (inactive); in experiment [4], 90.7% (inactive). Also, the percent response of DMSO control in experiment [3] was 101% (inactive). In addition, in [5], the GFP response, % of DMSO is 98% (inactive). Further, the double positive events in experiment [6] turned out to be 71.1%. In addition, in [6], the vesicle binding response was 961% (inactive). In addition, the inhibition is 12% (inactive) in experiment [7]; -0.45% (inactive) in experiment [11]; 3.3% (inactive) in experiment [14]; -0.9% (inactive) in [15]; -2.6% (inactive) in experiment [16]; 8% (inactive) in experiment [18]. Besides, in experiment [8], the superoxide response (% of plate) was 95.6% (inactive). The aptamer binding inhibition in experiment [9] was 5% (inactive). Moreover, the response in experiment [10] was -3.28% (inactive); in experiment [12], -1.52% (inactive). The binding (% of control) in experiment [13] is 97.9% (inactive). In addition, the efflux inhibition (fraction of control) in experiment [17] is -0.07 (inactive). The differentiation response in [19] was 11% (inactive).
